FBPA Giardia inh = Giardia lamblia aldolase inhibition. Potency, µM (highest dose often 59.6 µM), for inactives: at the top dose activity, negative = inhibition, actives largely listed as inhibitors. AID 2451. purified Giardia FBPA. A8B2U2. 290,000 tested, 0.71% active; also: potency is read from the fitted curve at half-maximal effect; % is scaled to controls: 0 for no effect and ±100 for the full control effect; nearly all actives have a fitted effect of over 55% in size
Target sequence (A8B2U2 whole entry, looked up): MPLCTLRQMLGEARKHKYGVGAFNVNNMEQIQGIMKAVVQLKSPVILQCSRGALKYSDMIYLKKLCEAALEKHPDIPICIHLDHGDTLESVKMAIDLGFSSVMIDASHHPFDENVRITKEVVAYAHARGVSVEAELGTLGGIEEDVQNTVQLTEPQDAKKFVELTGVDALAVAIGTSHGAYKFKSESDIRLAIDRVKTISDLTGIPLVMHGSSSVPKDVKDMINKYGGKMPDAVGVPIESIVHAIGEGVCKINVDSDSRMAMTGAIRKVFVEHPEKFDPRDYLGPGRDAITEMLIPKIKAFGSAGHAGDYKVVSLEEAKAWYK
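40 nM FBPA preincubated 10 min at RT with compound (up to 57.5 uM final), then substrate plus GAPDH/TPI/NAD/arsenate coupling and diaphorase/resazurin added. Fluorescence read after 20 min at RT, 525/598 nm.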
Shiga toxin inh = inhibitors of Shiga toxin in Vero cells | Vero cells, Shiga toxin protein synthesis inhibition reporter | inhibition, % at 38.7 µM | 290,000 tested, 9.2% active | AID 2315; in the data active = inhibition mostly above about 28%, no sharp cut-off; inactive = mostly below about 43%; also: 0% is about no effect
Cycloheximide cs = affects cycloheximide protein synthesis inhibition readout, counter-screen. 300,000 tested, 12% active. max response, %. cell reporter, cycloheximide protein synthesis inhibition counterscreen; in the data active = max response mostly above about 13%, no sharp cut-off; inactive = mostly below about 14%; also: read at 38.3 µM for the half of the compounds with a filed dose; 0% is about no effect
Pf growth 96h = P. falciparum growth inhibition at 96 hours; P. falciparum luciferase reporter growth, 96 h; Potency, µM (highest dose often 28.7 µM), for the others: at the highest dose activity change, negative = inhibition, most hits filed as inhibitors; 320,000 tested, 6.9% active; AID 504834; also: potency is read from the fitted curve at half-maximal effect; % is scaled to controls: 0 for no effect and ±100 for the full control effect
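Two parasite generations (96 h, 37 C, 5% CO2) of compound exposure in infected erythrocytes (0.05% parasitemia, 2% hematocrit). Luciferase-reporter P. falciparum; decreased luminescence indicates inhibited growth, aimed at apicoplast-acting delayed death.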
NS1 inh = inhibitors of influenza NS1 protein function; Potency, µM (top dose mostly 46.1 µM), without a hit: top-dose activity, positive = more growth; 270,000 tested, 0.4% active; AID 2326; calls by dose curve; also: potency is read from the fitted curve at half-maximal effect; actives are rising curves; nearly all actives have a fitted effect of over 50% in size
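A cell-based growth assay was used: compounds that relieve NS1-induced slow growth of budding yeast raise OD600. Assay medium was yeast nitrogen base with ammonium sulphate and -URA supplement, pH 6.0, with 2% galactose.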
Pf growth 48h = inhibits P. falciparum growth in the first generation, 48 h; Potency, µM (titrated, usually from 28.7 µM), for the others: at the highest dose activity change, negative = inhibition, actives largely listed as inhibitors; P. falciparum luciferase growth in erythrocytes, 48 h; 310,000 tested, 5.9% active; also: potency is read from the fitted curve at half-maximal effect; % is scaled to controls: 0 for no effect and ±100 for the full control effect
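Cell-based growth assay: transgenic P. falciparum expressing firefly luciferase, cultured in red cells within RPMI 1640 containing 0.5% w/v Albumax, 24 mM bicarbonate and gentamycin. A drop in luciferase activity indicates inhibition.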
The depositor's hits bear a star; ? = inconclusive; · = no result shown; [ ] = remark or other dose. Compounds with a hit are over-represented: about 21% of the library has one in this group of screens. Unless noted, calls follow the shape of the dose curve; as a rule, active = well fitted curve in the direction sought with a large enough effect; inconclusive = small, poorly fitted or top-dose-only effect, or another doubt; inactive = no such curve, though single readings can be large; an effect the other way counts as inactive or inconclusive.

SMILES	FBPA Giardia inh	Shiga toxin inh	Cycloheximide cs	Pf growth 96h	NS1 inh	Pf growth 48h
Cc1ccc(-c2ccccc2NC(=O)C2C3C=CC(C3)C2C(=O)O)o1 (centres undefined)	-20.8%	16.0	12.5	-20.4%	-9.1%	?
CCOc1ccc(-c2cc(C(=O)N3CCC4(CC3)OCCO4)c3ccccc3n2)cc1	·	·	·	·	-32.5%	·
CC(C)c1ccc2[nH]c(O)c(N=NC(=O)c3cccc(S(=O)(=O)N4CCCCC4)c3)c2c1	-5.0%	-1.2	-3.7	9.28µM*	18.3%	?
O=C(COC(=O)c1ccco1)c1ccc(F)cc1	3.0%	110.3*	54.6*	?	-1.5%	12.6%
COc1ccccc1C(=O)N1CCN(c2nc3cc(C)c(C)cc3cc2C#N)CC1	0.5%	1.0	-2.7	10.4µM*	-46.8%	?
O=C(/C=C/NNC(=O)c1ccccc1)c1ccc([N+](=O)[O-])cc1	-7.7%	87.2*	37.7*	?	4.4%	56.8%
O=C1/C(=C/c2ccc(O)c(O)c2)Oc2cc(O)ccc21	-16.7%	6.4	-2.0	-14.0%	-5.0%	-2.2%
O=C(O)c1nn(CC(=O)N2CCN(c3ncc(C(F)(F)F)cc3Cl)CC2)c(=O)c2ccccc12	5.1%	-1.9	-1.0	29.2%	28.1%	-4.1%
CSc1ncccc1C(=O)OCC(=O)NC1CC1	·	·	·	16.1%	·	7.4%
O=C(Nc1ccc2c(c1)OCO2)c1ccc(CN2CCOCC2)cc1	-2.5%	59.8*	39.7*	0.1%	11.2%	35.0%
CCOc1ccc(N2CC(C(=O)NC3CCCCCC3)CC2=O)cc1 (centres undefined)	7.4%	-14.1	-6.5	?	-10.2%	9.4%
COc1cccc(CN2CC(C(=O)N(C)Cc3[nH]c4ccccc4c3C)CCC2=O)c1 (centres undefined)	16.8%	-1.4	-1.1	19.1%	0.7%	-21.0%
COC(=O)C1SCC2C(=O)N(Cc3ccccc3)CC(=O)N21 (centres undefined)	8.2%	5.2	7.3	65.5%	·	37.8%
CCc1nnc(SCC(=O)Nc2ccc(NC(C)=O)cc2)n1-n1cccc1	·	·	·	3.7%	·	9.7%
O=[N+]([O-])c1ccccc1-c1cc(-c2ccccc2)cc(-c2ccccc2)[n+]1Cc1ccccc1Cl	·	·	·	?	·	0.928µM*
CCOc1cc(C(=O)NC(C)CCc2ccccc2)cc(OCC)c1OCC (centres undefined)	-1.8%	-13.7	0.9	?	11.6%	0.0%
CCC(C(=O)O)C1OC(C(C)C(O)C(C)C(=O)C(CC)C2OC3(C=CC(O)C4(CCC(C)(C5CCC(O)(CC)C(C)O5)O4)O3)C(C)CC2C)C(C)CC1C (centres undefined)	·	·	·	0.0338µM*	·	0.0536µM*
CCCNS(=O)(=O)c1ccc(OCC(=O)Nc2ccc3c(c2)OCO3)cc1	-2.1%	-9.5	-3.3	3.8%	1.9%	?
COc1ccc(OC)c(NC(=O)CCN2CCN(Cc3ccccc3)CC2)c1	?	-10.1	1.2	-5.5%	-6.8%	13.1µM*
Oc1cc(O)c2c(c1)O[C@H](c1ccc(O)c(O)c1)[C@@H](O)[C@@H]2c1c(O)cc(O)c2c1O[C@@H](c1ccc(O)c(O)c1)[C@H](O)C2	·	·	·	·	-3.1%	·
O=c1c2ccccc2nc(-c2ccc(-c3ccccc3)cc2)n1-c1ccncc1	-1.0%	21.4	25.8*	?	-0.8%	?
Cc1cc(C)cc(-c2nnc(SCC(=O)c3c(N)n(C4CC4)c(=O)[nH]c3=O)o2)c1	·	·	·	21.6%	·	0.0%
C=CCN(CC=C)CCOc1cccc(Oc2ccccc2)c1	?	30.7	-3.0	-7.5%	3.0%	?
CCOc1ccc(NC(=O)CN(c2ccc([N+](=O)[O-])cc2)S(=O)(=O)c2ccccc2)cc1	0.9%	-7.2	-1.1	18.1%	29.7%	-21.0%
CCc1ccc(-c2nc(CS(=O)CC(=O)NCc3cccnc3)c(C)o2)cc1 (centres undefined)	3.1%	16.5	17.6*	-9.6%	?	43.1%
SMILES	FBPA Giardia inh	Shiga toxin inh	Cycloheximide cs	Pf growth 96h	NS1 inh	Pf growth 48h
O=C(Nc1ccccc1-c1nc2ccccc2s1)c1ccco1	-0.8%	105.9*	38.6*	3.9%	-4.6%	1.2%
CCOC(=O)c1c(NC(=O)c2ccc(Cl)s2)sc(C)c1C	3.8%	6.6	-3.7	1.7%	-8.0%	6.1%
CC(=O)Nc1cc2c(cc1NC(=O)Cn1nc(-c3ccc4c(c3)OCCO4)ccc1=O)OCCO2	0.6%	-10.2	12.5	9.28µM*	18.6%	·
O=[N+]([O-])c1ccc(C(O)CN2CCN(C/C=C/c3ccccc3)CC2)cc1 (centres undefined)	-5.2%	-2.3	-1.2	4.15µM*	-2.9%	7.38µM*
COc1ccc(CNCCc2c[nH]c3ccccc23)c(OC)c1C	?	3.2	-6.8	2.94µM*	-0.8%	?
COc1ccc(-c2cc(C(=O)N3CCCC3)c3ccccc3n2)cc1	-6.1%	44.8*	36.4*	3.7µM*	-29.6%	72.0%
COc1ccc(O)c(CN2CCN(CCCc3ccccc3)C(CCO)C2)c1 (centres undefined)	8.3%	-3.2	3.6	?	1.6%	?
O=C1NC(=Nc2ccc(O)cc2)S/C1=C/c1ccco1	-4.2%	22.4	17.2*	?	·	-1.6%
COC1=C(c2ccccc2)C(=O)c2ccccc2C1=O	?	11.6	-2.5	1.17µM*	-58.6%	1.47µM*
O=C(Cl)COCc1ccccc1	0.1%	-4.6	-6.3	·	·	·
O=C(NCc1cccnc1)C1CCCN(S(=O)(=O)c2ccc(Cl)cc2)C1 (centres undefined)	9.9%	11.4	36.4*	-30.6%	-10.8%	-2.4%
COc1cccc(CN2CCC(C(=O)Nc3ccc(-c4cccc(C)c4)cc3)CC2)c1O	10.7%	-1.3	-2.1	0.2%	0.5%	?
Cc1ccccc1N(Cc1cc(=O)[nH]c2ccccc12)C(=O)C(C)C	3.9%	12.9	0.6	?	-1.2%	14.7µM*
CCCCCCCCCCCCOCCOCCOCCOCCOCCOCCOCCOCCOCCO	7.9%	5.5	-1.4	10.7µM*	·	?
COc1ccc(NC(=O)c2ccc(COc3ccc(C)cc3)o2)cc1	0.5%	73.3*	34.3*	5.22µM*	-8.7%	3.1%
CC(C)(C)c1ccc(C(=O)Nc2nnc(C3=COCCO3)o2)cc1	·	-1.7	-1.2	9.28µM*	-7.2%	14.7µM*
Cc1ccc(C2=NS(=O)(=O)N(C)C(C(=O)Nc3ccc4c(c3)OCO4)=C2)cc1	-18.1%	17.7*	18.1*	5.1%	11.7%	2.4%
